# Legend:
# Details in all cases: Compound Concentration (nM):1000
# AAK1 = system: AAK1
# [1] = system: ABL1(E255K)-phosphorylated
# [2] = system: ABL1(F317I)-nonphosphorylated
# [3] = system: ABL1(F317I)-phosphorylated
# [4] = system: ABL1(F317L)-nonphosphorylated
# [5] = system: ABL1(F317L)-phosphorylated
# [6] = system: ABL1(H396P)-nonphosphorylated
# [7] = system: ABL1(H396P)-phosphorylated
# [8] = system: ABL1(M351T)-phosphorylated
# [9] = system: ABL1(Q252H)-nonphosphorylated
# [10] = system: ABL1(Q252H)-phosphorylated
# [11] = system: ABL1(T315I)-nonphosphorylated
# [12] = system: ABL1(T315I)-phosphorylated
# [13] = system: ABL1(Y253F)-phosphorylated
# ABL1-nonphosphorylated = system: ABL1-nonphosphorylated
# ABL1-phosphorylated = system: ABL1-phosphorylated
# ABL2 = system: ABL2
# ACVR1B = system: ACVR1B
# ACVR1 = system: ACVR1
# ACVR2A = system: ACVR2A
# 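Also: KINOMEscan scanMAX binding as percent activity remaining versus control; lower means stronger binding.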
Compound,Percent Control (AAK1) [%],Percent Control [1] [%],Percent Control [2] [%],Percent Control [3] [%],Percent Control [4] [%],Percent Control [5] [%],Percent Control [6] [%],Percent Control [7] [%],Percent Control [8] [%],Percent Control [9] [%],Percent Control [10] [%],Percent Control [11] [%],Percent Control [12] [%],Percent Control [13] [%],Percent Control (ABL1-nonphosphorylated) [%],Percent Control (ABL1-phosphorylated) [%],Percent Control (ABL2) [%],Percent Control (ACVR1B) [%],Percent Control (ACVR1) [%],Percent Control (ACVR2A) [%]
C[C@@H](Oc1cc(-n2cnc3ccc(OC4CCN(C)CC4)cc32)sc1C(N)=O)c1ccccc1Cl [GSK579289A],62,44,52,87,100,78,43,56,80,46,67,61,75,60,60,48,83,81,85,57
CN(C)c1cc2c(Nc3ccc4c(cnn4Cc4ccccc4)c3)ncnc2cn1 [GW282974X],75,59,84,91,99,50,–,63,100,48,66,74,100,65,–,54,95,100,87,100
Cl.O=C(Nc1ccc(Oc2ccc3[nH]c(NC(=O)c4ccccc4)nc3c2)cc1)Nc1cc(C(F)(F)F)ccc1F [GW709042A],100,83,43,76,26,80,9.9,67,62,8,94,12,31,69,9.8,60,26,100,100,100
CC(C)COC(=O)c1ccc2c(c1)/C(=C/Nc1ccc(S(N)(=O)=O)cc1)C(=O)N2 [GW416981X],26,100,100,83,100,100,75,100,100,95,100,100,73,100,100,100,100,100,100,100
Cl.O=C(Nc1ccc(Oc2ccc3[nH]c(NC(=O)c4ccco4)nc3c2)cc1)Nc1cc(C(F)(F)F)ccc1F [GW683134A],100,39,20,53,6.8,54,0.7,20,22,5.5,58,6.2,9.2,17,7.9,21,3.2,82,100,100
NS(=O)(=O)c1ccc(N/N=C2\C(=O)Nc3ccc(C(=O)NCCc4c[nH]cn4)cc32)cc1 [GW300660X],100,100,100,77,98,100,93,100,100,99,100,100,86,100,100,91,100,100,100,100
COc1cccc(-n2ncc3c(N/N=C/c4ccncc4)ncnc32)c1 [GW784752X],85,1.5,100,78,98,24,0,1.5,0,0,1.7,59,27,1.6,7,1.8,54,54,5.4,81
CC1=C(C(=O)Nc2ccc3[nH]ncc3c2)C(c2ccc3ccccc3c2)CC(=O)N1 (centres unmarked) [GSK270822A],81,83,100,67,87,68,59,86,80,50,84,48,76,79,54,80,100,97,93,100
COc1ccc2cc(-c3c(-c4ccncc4)nc(-c4ccc(S(C)(=O)=O)cc4C)n3C)ccc2c1 [SB-633825],83,80,100,65,83,74,58,78,81,63,83,53,54,86,66,75,62,19,60,100
COc1cc(N2CCN(C(C)C)CC2)ccc1Nc1nc(Nc2ccc(F)cc2C(=O)NC[C@@H](O)CO)c2cc[nH]c2n1 [GSK1392956A],64,100,100,87,95,49,97,100,97,100,100,100,100,100,100,100,100,100,100,100
NS(=O)(=O)c1ccc(Nc2ncc(-c3ccccc3)o2)cc1 [GW572399X],94,81,99,87,86,100,35,87,83,78,100,100,89,100,81,87,88,100,100,100
COc1cc(/C=N/Nc2ncnc3[nH]ncc23)ccc1O [GW578748X],34,0.8,100,37,56,23,0,1.3,0,0,1.6,79,24,1.1,3.1,1.2,68,100,83,50
COc1cccc(-c2c[nH]c3c(N/N=C/c4ccncc4)ncnc23)c1 [GW814408X],69,0.7,100,66,61,19,0,0.2,0.3,0,1.1,50,48,0.5,1.2,0.3,11,42,17,75
COc1cc(C)c(N(C)C(=O)CN(C)C)cc1Nc1nc(Nc2cccc(F)c2C(N)=O)c2cc[nH]c2n1 [GSK2219385],94,95,55,97,100,56,51,99,100,62,95,65,100,100,69,87,100,100,96,100
COc1cc2ncn(-c3cc(O[C@H](C)c4ccccc4Cl)c(C(N)=O)s3)c2cc1OC [GSK237701A],29,81,100,86,92,71,20,78,56,46,76,51,39,83,59,81,73,100,100,100
Cl.O=S1CCN(Cc2ccc(-c3ccc4ncnc(Nc5ccc(OCc6ccccc6)c(F)c5)c4c3)o2)CC1 [GW576924A],100,100,100,96,100,70,99,100,100,100,100,100,100,100,100,89,100,100,100,100
NS(=O)(=O)c1ccc(N/N=C2\C(=O)Nc3ccc(-c4cnco4)cc32)cc1 [GW276655],14,63,69,59,75,74,58,83,92,85,70,67,70,69,84,74,98,100,66,90
CCc1ccc(Oc2nccc(-c3c(-c4ccc(F)cc4)ncn3C3CCNCC3)n2)cc1 [SB-242719],100,63,87,80,100,98,77,67,98,68,79,93,100,71,74,62,100,83,78,100
COc1ccc2c(-c3ccnc(Nc4cccc(OC(F)(F)F)c4)n3)cnn2n1 [GW810372X],69,100,100,100,100,100,87,100,97,98,100,100,98,100,100,100,100,100,93,100
Nc1ncnc2occ(-c3ccc(NC(=O)Nc4cc(C(F)(F)F)ccc4F)cc3)c12 [GW770249X],96,78,67,61,7.8,54,2.9,72,45,0,92,0,9.1,72,0.7,56,41,100,100,100

# Source: PMC7826789 (International Journal of Molecular Sciences, 2021)
